From PubChem BioAssay (NCATS)
For part of these data: Entries with a potency or affinity are not part of this list. The source made the active and inactive calls. The rule behind the calls is not given here.

What was measured:
[1] = Ebola virus entry assay, green fluorescence channel
[2] = Ebola virus entry assay, blue channel fluorescence
[3] = Ebola virus entry assay, ratio channel
[4] = Ebola virus entry assay, green channel fluorescence
[5] = Ebola virus entry assay, reporter ratio channel; Channel type: primary
[6] = Ebola virus entry assay, blue channel (ratio component)
Throughout, for efficacy: 0% is about no effect.

CCCCN=C(N)N=C(N)N
inactive: efficacy [1] 24.1% | outcome [2] | outcome [3] | outcome [4] | outcome [5]

O=c1[nH]sc2cc(Cl)ccc12
active: AC50 [2] 39.8 µM | AC50 [5] 39.8 µM
inactive: efficacy [1] -42.1% | outcome [3] | outcome [4]

O=C(OCc1ccccc1)c1ccc(O)cc1
active: AC50 [2] 22.4 µM
inactive: efficacy [1] -29.7% | outcome [3] | outcome [4] | outcome [5]

O=C1c2ccccc2C(=O)C1c1ccc(Br)cc1
inactive: efficacy [1] -9.92% | outcome [2] | outcome [3] | outcome [4] | outcome [5] | outcome [6]

CC(C)(C)C(=O)C(Oc1ccc(Cl)cc1)n1ccnc1 (stereo unspecified)
inactive: efficacy [1] 12.3% | outcome [3] | outcome [4]
active: AC50 [2] 39.8 µM | AC50 [5] 39.8 µM

CCN(CC)CCNC(C(=O)OCCC(C)C)c1ccccc1 (stereo unspecified)
inactive: efficacy [1] 47.8% | outcome [4]
active: AC50 [2] 31.6 µM | AC50 [3] 22.4 µM | AC50 [5] 22.4 µM

C[C@]12CC[C@@H]3c4ccc(O)cc4CC[C@H]3[C@@H]1C[C@@H](O)[C@@H]2O
inactive: efficacy [1] -24.2% | outcome [3] | outcome [4]
active: AC50 [2] 20 µM | AC50 [5] 35.5 µM

CCCCc1cc2ccccc2c(OCCN(C)C)n1
active: AC50 [2] 8.91 µM | AC50 [3] 7.08 µM | AC50 [5] 7.08 µM
inactive: efficacy [1] -77.9% | outcome [4]

CCc1cc(Cl)c(OC)c(C(=O)NC[C@@H]2CCCN2CC)c1O
active: AC50 [2] 31.6 µM | AC50 [3] 20 µM | AC50 [5] 20 µM
inactive: efficacy [1] 38.6% | outcome [4]

Cc1cc(N)c2cc(NC(=O)Nc3ccc4nc(C)cc(N)c4c3)ccc2n1
active: AC50 [2] 22.4 µM | AC50 [3] 20 µM | AC50 [5] 20 µM
inactive: efficacy [1] 18% | outcome [4]

CCc1cc2cc(OC)c(OC)cc2c(Cc2ccccc2)n1
active: AC50 [2] 25.1 µM | AC50 [5] 31.6 µM
inactive: efficacy [1] 32.1% | outcome [3] | outcome [4]

C/C=C(/C(=C/C)c1ccc(O)cc1)c1ccc(O)cc1
active: AC50 [2] 28.2 µM
inactive: efficacy [1] -16.1% | outcome [3] | outcome [4] | outcome [5]

OC(CN1CCC(Cc2ccc(F)cc2)CC1)c1ccc(Cl)cc1 (stereo unspecified)
inactive: efficacy [1] -10% | outcome [2] | outcome [3] | outcome [4] | outcome [5] | outcome [6]

Cc1cccc(OCC(O)CNC(C)(C)C)c1C (stereo unspecified)
inactive: efficacy [1] -12.5% | outcome [3] | outcome [4]
active: AC50 [2] 39.8 µM | AC50 [5] 39.8 µM

CC(C)[C@@H]1CC[C@@H](C)CC1=O
inactive: efficacy [1] -22.8% | outcome [2] | outcome [3] | outcome [4] | outcome [5] | outcome [6]

C[N+](C)(C)CCOC(=O)CCC(=O)OCC[N+](C)(C)C
inactive: efficacy [1] 18.3% | outcome [2] | outcome [3] | outcome [4] | outcome [5] | outcome [6]

CC(=O)Nc1ccn(C2COC(COC(=O)c3ccccc3)O2)c(=O)n1 (stereo unspecified)
inactive: efficacy [1] -16% | outcome [2] | outcome [3] | outcome [4] | outcome [5] | outcome [6]

Cc1c(N(C)C)c(=O)n(-c2ccccc2)n1C
inactive: efficacy [1] 14.3% | outcome [2] | outcome [3] | outcome [4] | outcome [5] | outcome [6]
